This assay has as its target AMP-activated protein kinase, AMPK (Homo sapiens) (UniProt P54646+O43741+P54619+Q9UGJ0+Q9Y478+Q13131+Q9UGI9). The experiment in a line: AMP-dependent Kinase enzyme assay. An in vitro enzyme assay that detects ADP turnover that is directly proportional to AMPK activity. This uses naive AMPK that is activated during the assay with MK-8722. Type of assay: functional. Set-up: scale not given: direction of the effect not stated beside the values. The note with it: 30 µM.
As to `COC(=O)C1CCN(C(=O)Cn2ccc(-c3ccccc3)n2)CC1`, the Percent Effect is -5.77%. Turning to `COc1cccc(C)c1C(=O)N1CCc2ncnc(NCCO)c2CC1`, the Percent Effect is -1.45%.

Regarding `CNc1ccc(C2CN(c3nc(C)cc(C)n3)CCO2)nc1` (centres undefined), the Percent Effect stood at 18%.

With `Cc1cnn(C2CCCN(C(=O)c3cc(-c4ccco4)[nH]n3)C2)c1` (centres undefined), the Percent Effect was -19.9%. For `CC(NC(=O)N1CCCN(CC(F)F)CC1)c1ccco1` (centres undefined) the value was -1.66%; for `Cc1ccccc1S(=O)(=O)N(C)[C@@H]1CC[C@@H](n2ccnc2C)[C@@H]1O`, -13.8%; for `CCN(C)C(=O)c1cccc(S(=O)(=O)NCCc2csc(N)n2)c1`, -0.697%. With `CC(CC(=O)c1ccco1)NC(=O)c1ccon1` (centres undefined), the Percent Effect turned out to be 9.56%. Take `CN(C)c1ncccc1NC(=O)COCC1CC1`: the Percent Effect is 2.89%. Turning to `O=c1[nH]nc(C2CC2)n1-c1cccc(Cl)c1`, the Percent Effect is -10.6%. In the case of `COc1nccc(N2CC[C@H](CO)[C@@H](O)C2)c1C#N` it was -6.05%. Turning to `CN1C[C@]2(CC[C@@H](C(=O)N3CCOCC3)CC2)Oc2ccccc2C1=O`, the Percent Effect amounted to 11.1%.

Regarding `NCC(CO)Cc1ccc(C(F)(F)F)cc1` (centres undefined), the Percent Effect was -3.66%.

With `N#CC1(NC(=O)c2cc(Cl)ccc2OC(F)F)CCOCC1`, the Percent Effect is -2.23%. For the molecule `O=C(c1cnco1)N1CCC(Cc2cnc3ccccc3c2)CC1`, the Percent Effect turned out to be 18.4%. Consider `CN(C)CCN(Cc1ccc(C#N)cc1)C(=O)c1ccn(C)c(=O)c1`, for which the Percent Effect is 15.4%.

Consider `Cc1ccc(OCc2occc2C(=O)N2CCOC(C(=O)O)C2)cc1` (centres undefined), for which the Percent Effect turned out to be 2.93%. For `Cc1nc(NC2(CN3CCCCC3)CCCCC2)c2cnn(C)c2n1`, the Percent Effect was 5.76%.

In the case of `CCCc1nc(C(=O)N2CCn3nc(C(=O)OC)cc3C2)cs1`, the Percent Effect is 1.42%.
